An excerpt weighted towards active compounds, which were near 7.4% of everything screened.
SMN2 splice enh: qHTS Assay for Enhancers of SMN2 Splice Variant Expression; HEK293 SMN2-luciferase splicing reporter, luminescence, 30-36 h; Potency, µM (doses to about 46.1 µM), usual class: activators; 2.8% of 210,000 active; AID 1458, 2008; also: nearly all actives have a fitted effect of over 55% in size
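HEK293 cells carry an SMN2 […]–luciferase reporter in which exon 7 inclusion puts luciferase in frame. Cells were plated 10-12 h before compound addition, then incubated 30-36 h at 37C. ONE-Glo luminescence was read; sodium butyrate at 4.5 mM final served as control.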
Rab9 prom act: qHTS Assay for Rab9 Promoter Activators | Huh7 Rab9 promoter-luciferase reporter, luminescence, 24 h | 2.8% of 320,000 active | Potency, µM (titrated, usually from 9.22 µM), actives largely listed as activators | AID 485297, 2010; also: nearly all actives have a fitted effect of over 60% in size
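Measured in stably transfected Huh7 cells bearing a Rab9 promoter–luciferase construct: 24 h compound treatment at 37 °C, followed by luminescence detection.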
FLuc modulator: qHTS profiling assay for firefly luciferase inhibitor/activator using purifed enzyme and Km concentrations of substrates (counterscreen for miR-21 project); purified FLuc, Km substrates, luminescence inhibition; Potency, µM (doses to about 57.5 µM), hits mostly inhibitors; Luciferin 4-monooxygenase (Photinus pyralis), P08659; 6.9% of 360,000 active; also: nearly all actives have a fitted effect of over 55% in size
Target sequence (P08659 whole entry, looked up): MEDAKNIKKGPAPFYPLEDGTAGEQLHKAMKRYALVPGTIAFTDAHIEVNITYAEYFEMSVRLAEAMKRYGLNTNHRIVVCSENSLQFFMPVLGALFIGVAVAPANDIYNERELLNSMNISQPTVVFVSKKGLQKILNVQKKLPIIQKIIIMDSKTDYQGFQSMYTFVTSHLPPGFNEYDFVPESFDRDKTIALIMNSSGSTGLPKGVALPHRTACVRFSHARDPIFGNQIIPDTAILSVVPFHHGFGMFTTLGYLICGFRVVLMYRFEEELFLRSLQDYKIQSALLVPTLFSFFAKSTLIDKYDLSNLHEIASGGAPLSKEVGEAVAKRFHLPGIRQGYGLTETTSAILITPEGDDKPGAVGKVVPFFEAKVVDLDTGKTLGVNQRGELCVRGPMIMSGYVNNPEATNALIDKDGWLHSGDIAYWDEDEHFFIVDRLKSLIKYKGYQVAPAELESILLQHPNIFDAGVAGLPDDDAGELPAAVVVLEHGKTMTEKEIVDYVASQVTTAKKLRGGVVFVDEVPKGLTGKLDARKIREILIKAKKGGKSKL
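Purified P. pyralis luciferase (10nM final) with 10uM D-luciferin and 10uM ATP (Km levels) in 50mM Tris acetate pH 7.5, 10mM Mg acetate, 0.01% Tween-20, 0.05% BSA; qHTS 6-point titration, ~60 µM downward; luminescence read.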
ELG1 genotox: qHTS screen for small molecules that induce genotoxicity in human embryonic kidney (HEK293T) cells expressing luciferase-tagged ELG1; HEK293T ELG1-luciferase reporter, luminescence, 16 h; Potency, µM (doses to about 46 µM), most hits filed as activators; AID 504466, 2011; 1.3% of 330,000 active; also: nearly all actives have a fitted effect of over 60% in size
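Luminescence read-out: rising ELG1-luciferase signal, reflecting elevated ELG1 protein under genetic stress, flags genotoxic compounds. Cells were treated for 16 hr at 37 °C before ONE-Glo detection.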
NPC1 prom act: qHTS Assay for NPC1 Promoter Activators; Huh7 NPC1 promoter luciferase reporter, 24 h; Potency, µM (highest dose often 9.22 µM), actives largely listed as activators; 2.4% of 320,000 active; AID 485313, 2010; also: nearly all actives have a fitted effect of over 60% in size
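Stable NPC1-promoter luciferase Huh7 line; cpd (DMSO) 24 h, 37 °C, 5% CO2; Amplite luciferase reagent 10 min RT; luminescence readout. qHTS format.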
Each line names hits and unclear results; the compound was inactive in the other large screens. Calls follow the shape of the dose curve; as a rule, active = well fitted curve in the direction sought with a large enough effect; inconclusive = small, poorly fitted or top-dose-only effect, or another doubt; inactive = no such curve, though single readings can be large; an effect the other way counts as inactive or inconclusive.

Cc1[nH]c2ccccc2c1/C=C(\C#N)C(=O)NC(C)c1ccccc1 (configuration not stated)	none
CC(C)CC(=O)Nc1cccc(-c2cn3ccsc3n2)c1	SMN2 splice enh 18µM, Rab9 prom act inconclusive, FLuc modulator 12µM, ELG1 genotox inconclusive, NPC1 prom act inconclusive
COc1cccc(/C=C/C(=O)Nc2ccc3nc4n(c(=O)c3c2)CCCC4)c1OC	FLuc modulator 12µM (no result: SMN2 splice enh)
CC(C)(C)[C@H](NC(=O)c1ccc(N)c(Cl)c1)C(=O)N1CCC[C@H]1C(=O)N[C@H](C#N)Cc1nn[nH]n1	none (no result: SMN2 splice enh, ELG1 genotox)
CCOC(=O)c1ccc(CC2S/C(=C(\C#N)C(C)=O)NC2=O)cc1 (configuration not stated)	FLuc modulator inconclusive, ELG1 genotox inconclusive
O=C(/C=C/c1ccc(-c2ccccc2[N+](=O)[O-])o1)c1ccccc1	FLuc modulator 24µM
COc1ccc(-c2cc(C(F)(F)F)nc(SCC(=O)Nc3ccc(C(C)=O)cc3)n2)cc1	none (no result: Rab9 prom act, ELG1 genotox, NPC1 prom act)
CCc1ccc(C2Sc3ccccc3NC3=C2C(=O)c2ccccc23)cc1 (configuration not stated)	FLuc modulator 11µM (no result: Rab9 prom act, ELG1 genotox, NPC1 prom act)
C[C@H]1Cc2c(COc3ccccc3)nc3c(c2CO1)CN(C(=O)c1cc(I)ccc1F)CC3	none (no result: Rab9 prom act, FLuc modulator, ELG1 genotox, NPC1 prom act)
O=C(O)/C(=C\c1ccc(-c2ccccc2[N+](=O)[O-])o1)c1ccccc1	FLuc modulator 21µM (no result: SMN2 splice enh)
N/C(=N\OC(=O)c1ccc2ccccc2c1)c1ccccn1	SMN2 splice enh inconclusive, Rab9 prom act inconclusive, FLuc modulator 0.15µM, ELG1 genotox 0.58µM, NPC1 prom act inconclusive
CN1C(=O)/C(=C/c2ccc(OCc3ccc(C(=O)O)cc3)c(Cl)c2)NC1=S	none (no result: SMN2 splice enh)
Cn1nnnc1SCc1csc(Nc2ccccc2)n1	Rab9 prom act 3.98µM, FLuc modulator inconclusive, ELG1 genotox inconclusive, NPC1 prom act inconclusive
Cc1cccc(C(=O)NCC(=O)OCC(=O)c2ccc(C)s2)c1	none (no result: SMN2 splice enh, Rab9 prom act, FLuc modulator, NPC1 prom act)
Cc1ccc(C(=O)Nc2nc3ccc(S(C)(=O)=O)cc3s2)s1	SMN2 splice enh 11.2µM, Rab9 prom act 1.41µM, FLuc modulator 2.39µM, ELG1 genotox 16.4µM, NPC1 prom act 1.78µM
O=C(CCc1nnc(-c2ccc3c(c2)OCO3)o1)N1CCC(c2ccc(F)cc2)C1 (configuration not stated)	Rab9 prom act inconclusive, FLuc modulator 19µM, ELG1 genotox inconclusive (no result: SMN2 splice enh)
CCCN1CCC(=O)N(CCSc2ccc(NC(C)=O)cc2)CC1	none (no result: SMN2 splice enh)
N/C(=N\OC(=O)c1ccc(=O)n(Cc2ccc(Cl)cc2)c1)c1ccccn1	none
CCn1cc(C(=O)NCc2ccccc2OC)c(=O)c2cc(S(=O)(=O)N3CCCCC3)ccc21	none (no result: Rab9 prom act, ELG1 genotox, NPC1 prom act)
O=C(CCCn1c(=O)c2cccn2c2cccnc21)NCc1ccccc1Br	none (no result: SMN2 splice enh, Rab9 prom act, ELG1 genotox, NPC1 prom act)
O=C(CSc1cn(CCNC(=O)c2c(F)cccc2F)c2ccccc12)Nc1ccc2c(c1)OCCO2	FLuc modulator inconclusive (no result: Rab9 prom act, ELG1 genotox, NPC1 prom act)
COc1ccc(C(=O)Nc2ccc(OCc3cc(=O)n4ccsc4n3)cc2)cc1OC	none (no result: Rab9 prom act, ELG1 genotox, NPC1 prom act)
Cc1nn(-c2ccccc2)c(C)c1/C=N/NC(=O)CSc1nnc(SCc2ccccc2Cl)s1	SMN2 splice enh inconclusive, FLuc modulator 6.75µM, NPC1 prom act inconclusive
O=C(NCc1ccc(F)cc1)c1cnc(N2CCCCC2)c2ccccc12	none (no result: SMN2 splice enh, Rab9 prom act, ELG1 genotox, NPC1 prom act)
O=C(Nc1ccc(NC(=O)c2cccs2)cc1)c1ccc(Cl)cc1	none (no result: Rab9 prom act, ELG1 genotox, NPC1 prom act)
Cc1cc(/C=C(\C#N)C(=O)N2CCOCC2)c(C)n1C1CCCC1	Rab9 prom act 0.32µM, FLuc modulator 1.1µM, ELG1 genotox 1.6µM, NPC1 prom act 0.5µM (no result: SMN2 splice enh)
O=C(CSc1nnc(-c2ccccc2)o1)N1CCCCC1	Rab9 prom act 2.5µM, FLuc modulator 15µM, ELG1 genotox inconclusive, NPC1 prom act 2.8µM (no result: SMN2 splice enh)
COCCN(CCOC)C(=O)c1cc2c(=O)n3ccccc3nc2n1C	none (no result: SMN2 splice enh, Rab9 prom act, ELG1 genotox, NPC1 prom act)
N/C(=N\OC(=O)c1ccccc1Cl)c1ccncc1	FLuc modulator inconclusive (no result: SMN2 splice enh)
O=C(CCc1nnc(-c2ccc3c(c2)OCO3)o1)NC(c1ccccn1)C(F)(F)F (configuration not stated)	none (no result: SMN2 splice enh)
O=C(Oc1ccccc1F)c1ccc2c(=O)n3c(nc2c1)CCC3	FLuc modulator 15.1µM (no result: SMN2 splice enh)
c1csc(-c2nnc3ccccn23)c1	SMN2 splice enh 0.0028µM
CCc1nn(CC(=O)Nc2c(C)cc(C)cc2C)c(=O)c2cc3sccc3n12	none (no result: Rab9 prom act, ELG1 genotox, NPC1 prom act)
